# Test results: PubChem BioAssay (NCI)
# Compounds without any hit were thinned out: in the full panel of roughly 79,000, 15% have a hit. Values without a mark were called inactive. Activity calls are given as the source filed them. No stated cut-off is given here; in the data, active means growth inhibition above about 70%; inactive means the rest.
# Assays:
# [1] = NCI Yeast Anticancer Drug Screen. Data for the rad50 strain (AID 155);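 further: 0% = growth of vehicle-only cultures of the same strain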; details: S. cerevisiae rad50 strain growth inhibition, active compounds read high
# In short: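 Relative growth inhibition (compound vs vehicle) was measured in yeast with a defined repair-gene alteration.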
# [2] = NCI Yeast Anticancer Drug Screen. Data for the mec2-1 strain (AID 157); details: S. cerevisiae mec2-1 strain, active compounds read high
# In short: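 Test agents were screened against the mec2-1 yeast strain, with defined DNA repair or cell cycle alteration. Growth was scored as inhibition against vehicle-only controls.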
# [3] = NCI Yeast Anticancer Drug Screen. Data for the sgs1 mgt1 strain (AID 161);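 further: 0% = growth of cultures given vehicle only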; details: S. cerevisiae sgs1 mgt1 strain, active compounds read high
# In short: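 Read-out: growth inhibition vs vehicle controls. Cells: mutant yeast strain deficient in DNA damage repair.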
# [4] = NCI Yeast Anticancer Drug Screen. Data for the cln2 rad14 strain (AID 165);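 further: 0% = growth equal to vehicle treated cultures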; details: S. cerevisiae cln2 rad14 strain, active compounds read high
# In short: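 Growth of compound-exposed yeast (cln2 rad14 genotype) measured and expressed as inhibition relative to vehicle.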
# [5] = NCI Yeast Anticancer Drug Screen. Data for the bub3 strain (AID 167); details: S. cerevisiae bub3 mutant strain, active compounds read high
# In short: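 Screening used yeast with an engineered genetic alteration affecting cell cycle control. Compound-exposed cultures were compared with vehicle cultures, and reduced growth was taken as inhibition.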
# [6] = NCI Yeast Anticancer Drug Screen. Data for the mlh1 rad18 strain (AID 175); details: S. cerevisiae mlh1 rad18 strain growth inhibition, active compounds read high
# In short: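 In this whole-cell yeast screen, a strain with altered DNA damage repair is challenged with compound, and its growth is measured against matched vehicle-treated controls.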
# [7] = at 5.0 µM (retest, dose inferred, filed as 0.5)
# [8] = at 50.0 µM (retest, dose inferred, filed as 5.0)
SMILES,"growth inhibition [1, 7]","growth inhibition [1, 8]",growth inhibition ([1]; at 50.0 µM),"growth inhibition [2, 7]","growth inhibition [2, 8]",growth inhibition ([2]; at 50.0 µM),"growth inhibition [3, 7]","growth inhibition [3, 8]",growth inhibition ([3]; at 50.0 µM),"growth inhibition [4, 7]","growth inhibition [4, 8]",growth inhibition ([4]; at 50.0 µM),"growth inhibition [5, 7]","growth inhibition [5, 8]",growth inhibition ([5]; at 50.0 µM),"growth inhibition [6, 7]","growth inhibition [6, 8]",growth inhibition ([6]; at 50.0 µM)
CN(C)/N=C1\CC(c2ccccc2)C(C#N)(C#N)C1(C#N)C#N (stereo not given),41%,99% (active),89.3% (active),51%,100% (active),89% (active),42%,100% (active),88.5% (active),39%,99% (active),88.5% (active),56%,100% (active),89.6% (active),51%,99% (active),91.5% (active)
COC(=O)CCN1c2ccccc2Sc2ccccc21,-14%,38%,48.8%,-23%,21%,23.1%,-13%,30%,47.5%,31%,42%,23.4%,16%,62%,12.1%,-15%,49%,64.7%
Cc1ccccc1N=Nc1c(C)nn(C(N)=S)c1-c1ccccc1,6%,85% (active),95.2% (active),-15%,96% (active),57.1%,-5%,96% (active),94.8% (active),-6%,87% (active),-4.5%,-3%,97% (active),34.5%,12%,97% (active),96.3% (active)
CC(O)c1cccnc1 (stereo not given),11%,-8%,65.5%,10%,1%,49.6%,4%,-1%,20%,20%,41%,58.1%,-6%,47%,28.6%,-9%,51%,66%
CCc1cccc(CC)c1NC(=O)C(C#N)C1=C(Cl)C(=O)c2ccccc2C1=O (stereo not given),63%,97% (active),89.8% (active),92% (active),98% (active),93.5% (active),73% (active),99% (active),90% (active),36%,99% (active),91.3% (active),67%,99% (active),92.1% (active),75% (active),96% (active),90.5% (active)
CCCCCCCCCCCCNC(=O)c1ccc[n+](Cc2ccc(Cl)c(Cl)c2)c1,99% (active),98% (active),99% (active),100% (active),99% (active),99% (active),99% (active),98% (active),98.8% (active),99% (active),99% (active),98.2% (active),98% (active),98% (active),97.8% (active),99% (active),99% (active),98.7% (active)
CC1([N+](=O)[O-])C(=O)C2(N3CCCCC3)CCCC2C1c1ccccc1 (stereo not given),3%,10%,15.5%,3%,21%,8.6%,6%,8%,19%,5%,-1%,36.2%,1%,13%,12%,1%,20%,16.5%
CCCCCCCCCc1cc(=O)[nH]c(=S)[nH]1,17%,74% (active),85.1% (active),6%,72% (active),77.7% (active),25%,65%,79.3% (active),-13%,58%,50.5%,8%,77% (active),85.9% (active),20%,84% (active),86.8% (active)
C=CCNC(=S)N/N=C(\CCC)c1ccccn1,98% (active),95% (active),99.3% (active),99% (active),96% (active),99.6% (active),99% (active),96% (active),99.6% (active),96% (active),93% (active),99.2% (active),98% (active),95% (active),99.5% (active),99% (active),95% (active),47.9%
CCCCN(CCCC)c1ccc2c(c1)C(O)c1ccccc1-2 (stereo not given),6%,81% (active),76.5% (active),2%,74% (active),59.2%,4%,78% (active),88.1% (active),5%,85% (active),74.8% (active),0%,77% (active),82% (active),15%,72% (active),85.2% (active)
